# Measurements from PubChem BioAssay (NCI).
# This is part of a sample that, as a whole, favours compounds with a hit. Of some 83,000 tested, about 20% had one in any assay.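 Method: cells in 96-well plates; compound added at one concentration; 48 h incubation; percent growth measured; values under 10 scored active.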 A number with no mark means an inactive call. The source made the active and inactive calls.
# What was measured:
# Assay in all cases: NCI-60 one-dose screen, 48 h (100 = growth as untreated, 0 = no growth, -100 = all killed)
# SR leukemia = settings: 10 µM
# RPMI-8226 leukemia = settings: 10 µM
# OVCAR-8 ovarian = settings: 10 µM
# OVCAR-5 ovarian = settings: 10 µM
# OVCAR-4 ovarian = settings: 10 µM
# SK-OV-3 ovarian = settings: 10 µM
# IGROV1 ovarian = settings: 10 µM
# OVCAR-3 ovarian = settings: 10 µM
# HS 578T breast = settings: 10 µM
# NCI/ADR-RES ovarian = settings: 10 µM
# T-47D breast = settings: 10 µM
# BT-549 breast = settings: 10 µM
# MDA-MB-435 melanoma = settings: 10 µM
# SW-620 colon = settings: 10 µM
# MCF7 breast = settings: 10 µM unless noted
# HCT-116 colon = settings: 10 µM
# HCC-2998 colon = settings: 10 µM
# KM12 colon = settings: 10 µM
Structure (SMILES),growth (SR leukemia),growth (RPMI-8226 leukemia),growth (OVCAR-8 ovarian),growth (OVCAR-5 ovarian),growth (OVCAR-4 ovarian),growth (SK-OV-3 ovarian),growth (IGROV1 ovarian),growth (OVCAR-3 ovarian),growth (HS 578T breast),growth (NCI/ADR-RES ovarian),growth (T-47D breast),growth (BT-549 breast),growth (MDA-MB-435 melanoma),growth (SW-620 colon),growth (MCF7 breast),growth (HCT-116 colon),growth (HCC-2998 colon),growth (KM12 colon)
O=C(O)CSCSCC(=O)O,97.1%,97.3%,101%,101%,99.6%,93.6%,107%,104%,114%,109%,95.4%,101%,99.6%,105%,99.6%,106%,109%,109%
CC(=O)/C(Cc1ccccc1)=N/O,81.8%,97.5%,96.1%,97.7%,92%,89.3%,112%,106%,100%,99.9%,89.8%,90.8%,103%,98.4%,94.5%,87.4%,111%,105%
CCCCCCCO,91.5%,102%,99.7%,87.5%,97.9%,106%,115%,115%,102%,107%,104%,103%,114%,95%,88.8%,102%,107%,112%
Cc1ccc(C(=O)NC2c3ccccc3Oc3ccccc32)cc1,26.6%,78.9%,48.6%,80.6%,64.7%,48.3%,50.8%,31.6%,46.5%,55%,60.5%,62.6%,6.21% (active),38.9%,21.7%,30.3%,75.6%,51.3%
CCCOC(=O)C(O)c1ccccc1 (configuration not stated),107%,118%,114%,94.9%,119%,107%,117%,106%,104%,109%,104%,103%,111%,102%,98.3%,97.8%,110%,101%
CSC(=N\N=C\c1ccc(N(C)C)cc1)/N=C/N(C)C,99%,92.3%,102%,95.5%,107%,106%,105%,112%,90.1%,119%,94.9%,113%,102%,83.8%,97%,102%,108%,110%
CCOC(=O)C1=C(Nc2ccc(Br)cc2)C(=O)N(CC)C1,97.7%,99.7%,95.7%,91%,93.7%,102%,93.1%,110%,97.4%,93.3%,107%,86.9%,101%,100%,105%,95.9%,101%,101%
COc1cc(CN)ccc1O,89.5%,81%,102%,95.5%,108%,93.8%,78.7%,105%,102%,94.2%,94.5%,95%,99.5%,103%,83.7%,103%,86.3%,104%
O=c1cc(-c2ccccc2)[nH]c(=S)[nH]1,91.9%,89.6%,111%,98.4%,110%,113%,104%,106%,103%,101%,107%,97.5%,104%,104%,95.3%,101%,104%,96.7%
Cc1cc(N)ccc1-c1ccc(N)cc1C,95.2%,108%,90.7%,98.4%,108%,96.4%,104%,99.8%,90.4%,92.5%,98.1%,92.3%,102%,101%,104%,105%,88.4%,99.7%
CCO/C=C1\SC(=S)N(c2cccc(C)c2)C1=O,87.9%,92.4%,101%,106%,100%,88.7%,107%,104%,103%,109%,93.2%,114%,103%,103%,90.5%,109%,106%,103%
CCOC(=O)C1OC1c1ccccc1 (configuration not stated),98.7%,113%,106%,102%,101%,99%,108%,101%,115%,106%,98.8%,102%,107%,107%,96%,98.6%,108%,100%
Cc1cc(C(C)(C)C)cc(C)c1Br,84.9%,95.1%,111%,105%,115%,108%,112%,120%,99.6%,111%,115%,104%,110%,104%,103%,97.6%,99.4%,105%
Clc1ccc(-c2nnc(-c3cccc4ccccc34)o2)cc1,85.5%,101%,94.7%,93.3%,84.1%,91.6%,69.2%,103%,103%,95.6%,53.4%,104%,96%,93%,32.2%,93.9%,104%,102%
COc1ccc(Oc2c(I)cc(CC(NC(C)=O)C(=O)O)cc2I)cc1 (configuration not stated),83.1%,74.3%,83.2%,91.7%,89.4%,105%,106%,99%,95.7%,62.4%,74%,65.1%,85.1%,104%,89.2%,79.6%,88%,113%
c1ncc2[nH]cnc2n1,100%,91.9%,95.6%,96.7%,110%,90.8%,92%,110%,114%,104%,94.5%,106%,108%,96.7%,93.5%,92.4%,93.7%,105%
CCCCC(O)c1ccccc1 (configuration not stated),98%,108%,93.8%,115%,100%,95.4%,110%,109%,116%,99.3%,87.2%,110%,108%,108%,103%,108%,104%,106%
Cc1cccc([N+](=O)[O-])c1Cl,117%,103%,99.6%,96.4%,109%,107%,112%,106%,98.1%,92.8%,103%,100%,91.4%,100%,105%,108%,86.1%,104%
COc1cc(-c2ccc(NC(=O)NC3CC3)c(OC)c2)ccc1NC(=O)NC1CC1,1.38% (active),36.2%,57.9%,101%,80.4%,75.5%,83.8%,97.3%,81.5%,90.3%,82.8%,89.5%,99.4%,66.8%,72.4%,36.9%,68.2%,71.8%
